The target in test [1] is Transcription factor E2F1 (Homo sapiens) (UniProt Q01094). Kind of test: ATG_E2F_CIS: Attagene CIS-FACTORIAL HepG2 Assay for human E2F Transcription Factor 1 (AID 2282935). The settings on record: HepG2 Attagene cis-reporter, E2F reporter RNA transcripts; actives raise or lower the signal. In a few lines:
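Transient MRTU transfection of HepG2; 24 h compound exposure; RNA → oligo(dT) RT → PCR → FAM label → HpaI cut → CE fluorescence. Gain/loss of signal fit against DMSO.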

Test [2] is described as follows: ATG_E_Box_CIS: Attagene CIS-FACTORIAL HepG2 Assay for human Enhancer Box (E-box) (AID 2282936). To be noted: HepG2 E-box cis-reporter transcription, actives raise or lower the signal. In outline:
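Transiently transfected HepG2, endogenous TF-driven reporters, 24 h dosing. Readout: RT-PCR plus capillary electrophoresis of fluorescent reporter fragments. Gain or loss of signal fitted bidirectionally against DMSO baseline.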

A short description of test [3]: ATG_M_61_CIS: Attagene CIS-FACTORIAL HepG2 Assay for M61 Transcription Factor (Internal Marker) (AID 2282937). The settings on record: HepG2 Attagene CIS-FACTORIAL M61 internal marker reporter; actives raise or lower the signal. In outline: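 Multiplexed reporter mRNA assay, HepG2 human hepatoma cells, 24 h treatment. Signal: FAM-labelled, HpaI-digested RT-PCR fragments by CE. Fit: bidirectional, baseline DMSO.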

The nature of test [4]: ATG_EGR_CIS: Attagene CIS-FACTORIAL HepG2 Assay for human Early Growth Response 1 (EGR1) (AID 2282938). To be noted: HepG2 Attagene CIS-FACTORIAL EGR reporter mRNA; actives raise or lower the signal. In a few lines:
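Multiplexed cis-reporter system in human hepatoma HepG2 cells, transiently transfected. Cells are dosed for 24 h; reporter transcripts are amplified, fluorescently tagged and sized by capillary electrophoresis, with DMSO as negative control.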

A short description of test [5]: ATG_M_19_CIS: Attagene CIS-FACTORIAL HepG2 Assay for M19 Transcription Factor (Internal Marker) (AID 2282939). The settings on record: HepG2 Attagene CIS-FACTORIAL M19 internal marker reporter; actives raise or lower the signal. In a few lines: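 Readout: fluorescent reporter-transcript fragments by capillary electrophoresis after RT-PCR. Human HepG2 liver cells carried transfected MRTU constructs reporting endogenous transcription-factor activity; exposure 24 h. Gain or loss of signal fitted relative to DMSO.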

Test [6] is described as follows: ATG_ERE_CIS: Attagene CIS-FACTORIAL HepG2 Assay for Estrogen Response Element (ERE) (AID 2282940). The settings on record: HepG2 ERE cis-reporter, Attagene RNA transcript; actives raise or lower the signal. In outline:
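Readout: reporter mRNA induction by RT-PCR, FAM-labelled primer extension, HpaI digestion and capillary electrophoresis, 24 h after dosing transfected HepG2 cells. Endogenous transcription factors act on cis-element-regulated reporters. Gain or loss fitted against DMSO.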

Test [7] can be described thus: ATG_Ets_CIS: Attagene CIS-FACTORIAL HepG2 Assay for human Erythroblast Transformation Specific (ETS) (AID 2282941). To be noted: HepG2 ETS cis-reporter transcription, actives raise or lower the signal. In a few lines:
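Bidirectional fit versus DMSO of reporter mRNA signal, detected by RT-PCR and capillary electrophoresis in HepG2 cells transiently transfected with cis-element reporters and dosed 24 h.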

The target of test [8] is Hepatocyte nuclear factor 3-beta (Homo sapiens) (UniProt Q9Y261). Kind of test: ATG_FoxA2_CIS: Attagene CIS-FACTORIAL HepG2 Assay for human Forkhead box A2 (FOXA2) (AID 2282942). The settings on record: HepG2 cis-reporter transcription factor activity, 24 h; actives raise or lower the signal. In a few lines:
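Multiplexed cis-element reporter assay in transiently transfected HepG2. Twenty-four hours post-dosing, RNA was reverse-transcribed, amplified, FAM-labelled, HpaI-digested and separated by CE. Activity gain or loss relative to DMSO.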

Test [9] in a line: ATG_FoxO_CIS: Attagene CIS-FACTORIAL HepG2 Assay for human Forkhead box O (FoxO) (AID 2282943). The settings on record: HepG2 Attagene cis-reporter, FoxO element, mRNA; actives raise or lower the signal. In outline:
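Read-out: fluorescence of 6-FAM-labelled reporter cDNA fragments resolved by capillary electrophoresis. Transiently transfected HepG2 cells were dosed for 24 h; activity fitted in both directions relative to DMSO controls.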

Test [10] is described as follows: ATG_GATA_CIS: Attagene CIS-FACTORIAL HepG2 Assay for human GATA Binding Protein (AID 2282944). To be noted: HepG2 GATA cis-element reporter, Attagene multiplex mRNA; actives raise or lower the signal. In a few lines: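 Read-out: fluorescent reporter mRNA fragments resolved by capillary electrophoresis after RT-PCR. Human liver HepG2 cells carried transiently transfected cis-regulated reporter constructs; chemicals incubated 24 h; gain or loss of signal fitted relative to DMSO.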

Data on 18 compounds can be found in PubChem BioAssay (EPA / NIEHS).

The term AC50 denotes the midpoint of the concentration-response curve, whichever way the signal moves.

Calls of active or inactive are those of the source. The calls were made as follows: active = hit-call score of the fitted dose curve at least 0.9, where 1 is the maximum; inactive = score below 0.9.

Transcription factor E2F1 (Homo sapiens), sequence (Q01094 whole entry, looked up): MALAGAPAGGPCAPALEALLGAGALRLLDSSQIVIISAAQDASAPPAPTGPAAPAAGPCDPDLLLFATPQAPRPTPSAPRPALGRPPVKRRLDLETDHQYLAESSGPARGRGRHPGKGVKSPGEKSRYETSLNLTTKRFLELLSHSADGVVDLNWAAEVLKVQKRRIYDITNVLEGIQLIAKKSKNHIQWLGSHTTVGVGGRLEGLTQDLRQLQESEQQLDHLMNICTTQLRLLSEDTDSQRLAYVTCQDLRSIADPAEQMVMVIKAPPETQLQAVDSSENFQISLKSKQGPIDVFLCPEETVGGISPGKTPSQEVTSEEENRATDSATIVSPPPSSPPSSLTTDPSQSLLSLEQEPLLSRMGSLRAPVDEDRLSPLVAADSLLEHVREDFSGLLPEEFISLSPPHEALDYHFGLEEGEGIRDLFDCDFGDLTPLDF
Hepatocyte nuclear factor 3-beta (Homo sapiens), sequence (Q9Y261 whole entry, looked up): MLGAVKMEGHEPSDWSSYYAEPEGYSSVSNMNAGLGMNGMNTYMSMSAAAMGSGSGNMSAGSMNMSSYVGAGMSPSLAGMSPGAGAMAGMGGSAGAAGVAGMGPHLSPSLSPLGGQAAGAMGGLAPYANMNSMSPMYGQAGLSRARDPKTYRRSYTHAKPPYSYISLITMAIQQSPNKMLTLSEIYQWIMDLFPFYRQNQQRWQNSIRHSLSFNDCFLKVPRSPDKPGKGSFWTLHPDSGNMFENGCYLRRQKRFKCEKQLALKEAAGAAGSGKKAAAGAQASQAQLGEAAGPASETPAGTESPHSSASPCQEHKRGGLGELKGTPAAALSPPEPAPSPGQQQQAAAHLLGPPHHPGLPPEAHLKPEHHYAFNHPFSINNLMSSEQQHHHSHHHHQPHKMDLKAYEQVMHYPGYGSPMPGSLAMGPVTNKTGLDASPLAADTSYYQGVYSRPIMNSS

For the compound `COCC(=O)O`, the compound was called inactive in test [1], in test [2], in test [3], in test [4], in test [5] and in [6]. Further, the result in test [7], in test [8], in [9] and in test [10] was inactive.

On to `NC(=O)Nc1ccccc1`, for which the call in test [1], in test [2], in test [3], in test [4], in test [5] and in test [6] was inactive. Besides, the call in [7], in test [8], in test [9] and in test [10] was inactive.

Take `OCCCc1ccccc1`: the result in test [1], in [2], in test [3], in [4], in [5] and in test [6] was inactive. Further, the call in test [7], in [8], in test [9] and in [10] was inactive.

With `CC1=CC=C(C(C)C)CC1`, the compound was classed as inactive in test [1], in [2], in test [3], in test [4], in test [5] and in test [6]. Further, the call in test [7], in test [8], in test [9] and in test [10] was inactive.

Consider `C=CC(C)(CCC=C(C)C)OC(=O)C=Cc1ccccc1` (centres undefined), for which the result in test [1], in [2], in test [3], in [4], in test [5] and in test [7] was inactive. Also, the outcome in [8], in test [9] and in [10] was inactive. Besides, the AC50 in test [6] was 17.7 µM (active).

`Cc1ccc(S(=O)(=O)N=C=O)cc1`: the call in [1], in test [2], in test [3], in test [4], in test [5] and in test [6] was inactive. Moreover, the call in [7], in test [8], in test [9] and in test [10] was inactive.

With `CC1(C)[C@@H]2CC[C@@]1(C)C(=O)C2`, the outcome in test [1], in [2], in test [3], in test [4], in test [5] and in test [6] was inactive. In addition, the call in test [7], in test [8], in test [9] and in [10] was inactive.

For the compound `C=Cc1ccc(OC(C)=O)cc1`, the compound was classed as inactive in test [1], in test [2], in test [3], in [4], in [5] and in test [7]. Besides, the compound was called inactive in test [8], in test [9] and in test [10]. The AC50 in [6] is 35.9 µM (active).

As to `O=C(O)c1ccc2c(c1)C(=O)OC2=O`, the compound was called inactive in test [1], in [2], in test [3], in test [4], in test [5] and in [6]. Besides, the compound was called inactive in test [7], in test [8], in test [9] and in test [10].

As to `CCOC(=O)C1=NOC(c2ccccc2)(c2ccccc2)C1`, the call in test [1], in [2], in test [3], in test [4], in test [5] and in test [6] was inactive. Moreover, the compound was classed as inactive in test [8], in test [9] and in test [10].

Take `CC(C)=NNC(N)=S`: the compound was classed as inactive in test [1], in test [2], in test [3], in [4], in [5] and in [6]. The compound was called inactive in test [7], in [8], in [9] and in test [10].

Take `CCC(C)N` (centres undefined): the compound was called inactive in test [1], in [2], in [3], in [4], in [5] and in test [6]. Also, the result in test [8], in [9] and in [10] was inactive.

Turning to `CC(=O)OCC=C(C)C`, the call in test [1], in [2], in test [3], in test [4], in [5] and in test [6] was inactive. For the same compound, the result in [7], in test [8], in test [9] and in [10] was inactive.

Consider `COc1ccc(-c2coc3cc(O)cc(O)c3c2=O)cc1`, for which the call in test [1], in test [2], in test [3], in [4], in test [5] and in test [7] was inactive. Besides, the compound was classed as inactive in test [8], in test [9] and in [10]. Moreover, in test [6], the AC50 was 0.397 µM (active).

Take `CC(=O)OC(C)c1ccccc1` (centres undefined): the result in test [1], in test [2], in test [3], in [4], in test [5] and in [6] was inactive. The compound was called inactive in test [8], in test [9] and in [10].

`COC(C=C(C)CCC=C(C)C)OC`: the result in [1], in [2], in [3], in test [4], in test [5] and in test [6] was inactive. Also, the outcome in test [8], in [9] and in test [10] was inactive.

As for `CCCSSCCC`, the result in test [1], in [2], in test [3], in test [4], in test [5] and in [6] was inactive. Further, the outcome in test [8], in [9] and in test [10] was inactive.

Turning to `COC(=O)C=Cc1ccccc1`, the outcome in [1], in [2], in test [3], in test [4], in test [5] and in test [6] was inactive. Also, the result in test [8], in test [9] and in [10] was inactive.
